# High-throughput results (PubChem BioAssay)
# Only some compounds are listed: those with a hit (about 19% of all), similar ones and a draw of the others.
# uPA generation: inhibitors of cell surface uPA generation. Potency, µM (highest dose often 38.3 µM), usual class: inhibitors. AID 540303. cell surface uPA generation assay, qHTS. 330,000 compounds, 0.31% hits; active = well fitted inhibition curve with a large enough effect; inconclusive = small, poorly fitted or top-dose-only effect; inactive = no such curve, though single readings can be large or run the other way; tested in mouse RAW 264.7 cells; also: nearly all actives have a fitted effect of over 55% in size
# HT1080 IDH1KD tx: toxicity to HT-1080 IDH1 knockdown cells (counter line) | HT-1080 IDH1 knockdown viability, ATP luminescence, 48 h | Potency, µM (series often up to 46.1 µM), hits mostly cytotoxic | 360,000 compounds, 2% hits | AID 686971
#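 CellTiter-Glo luminescence after 48 h compound exposure at 37 degrees C of IDH1-knockdown HT-1080 cells in 5% FBS RPMI. %Activity scaled between DMSO wells and cell-free media wells, with curves fitted and assigned curve classes.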
# IL1B secr inh: inhibitors of inflammasome signaling (IL-1 beta secretion). THP-1 LPS/ATP IL-1B secretion, AlphaLISA, 16 h; hits give low values. activity change, % at 57.5 µM. 360,000 compounds, 4.7% hits. AID 743279; in the data active = activity change below about -50%; inconclusive = mostly about -30% to -49%
#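 Secreted IL-1B measured by AlphaLISA bead assay after 16 h compound exposure of THP-1 cells; compounds (final up to 57.5 uM) added 1 h before LPS (250 ng/mL) and ATP (1.25 mM) stimulation; lower signal means less secretion.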
# DT40 TDP1 CPT: growth inhibition of DT40 Tdp1-/-;hTDP1 cells with camptothecin (screen for TDP1 inhibitors). chicken DT40 Tdp1-/-;hTDP1 cells + 20 nM CPT, ATP luminescence, 48 h. Potency, µM (series often up to 46.2 µM), most hits filed as inhibitors. 420,000 compounds, 12% hits. AID 686979; also: nearly all actives have a fitted effect of over 55% in size
#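 Cell growth measured by CellTiter-Glo luminescence after a minimum 48 h, 37 C compound exposure with 20 nM CPT in Tdp1-knockout DT40 cells stably expressing hTDP1, seeded 400/well; qHTS titration format.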
# TDP1 cell noCPT: qHTS for Inhibitors of human tyrosyl-DNA phosphodiesterase 1 (TDP1): qHTS in cells in absence of CPT; DT40 Tdp1-/- hTDP1 cells, no CPT, ATP luminescence, 48 h; Potency, µM (highest dose often 46.2 µM), actives largely listed as inhibitors; 420,000 compounds, 15% hits; AID 686978, 2013; also: nearly all actives have a fitted effect of over 55% in size
#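 Compound effects on proliferation are scored in DT40 Tdp1-/-;hTDP1 cells in the absence of CPT. ATP levels (CellTiter-Glo luminescence) are recorded after a ≥48 hr, 37 °C incubation.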
# HT1080NT lethal: kills 2HG-producing HT-1080-NT fibrosarcoma cells; Potency, µM (highest dose often 46.1 µM), most hits filed as cytotoxic; 360,000 compounds, 1.6% hits; AID 686970; HT-1080-NT fibrosarcoma viability, CellTiter-Glo ATP luminescence, 48 h;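 also: NT is the 2HG producing partner of a matched IDH1 knockdown line; nearly all actives have a fitted effect of over 55% in size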
#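 Toxicity toward the 2HG-producing NT line was scored as %Activity, normalised to DMSO and no-cell wells, from CellTiter-Glo luminescence after 48 hours' treatment.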
# Hits are given with their value; 0 = inactive; ? = inconclusive; - = no result shown. Unless noted, calls follow the shape of the dose curve; as a rule, active = well fitted curve in the direction sought with a large enough effect; inconclusive = small, poorly fitted or top-dose-only effect, or another doubt; inactive = no such curve, though single readings can be large; an effect the other way counts as inactive or inconclusive.
SMILES,uPA generation,HT1080 IDH1KD tx,IL1B secr inh,DT40 TDP1 CPT,TDP1 cell noCPT,HT1080NT lethal
CCn1cc2nc(SCc3c(F)cccc3Cl)n(CCc3ccccc3)c(=O)c2n1,-,-,-,15µM,23µM,-
COc1ccc(-c2nc(C(N)=O)c3[nH]c(=O)n(-c4ccccc4OC)c3n2)c(OC)c1,11.2µM,?,0,?,16.4µM,0
Cc1ccnc(NS(=O)(=O)c2ccc(N=Cc3c(O)n(C)c(=O)n(C)c3=O)cc2)n1,0,0,0,0,0,0
CCOc1ccccc1-n1c(O)c(C=NCCCn2ccnc2)c(=O)[nH]c1=O,0,0,0,0,0,?
Cc1nc2ccccc2c(=O)n1-c1ccc(Br)cc1[N+](=O)[O-],0,0,0,?,?,0
Cc1ccc(Cn2nc(C)c(NC(=O)c3cc(-c4ccc(F)cc4)on3)c2C)cc1,-,-,-,10µM,7.3µM,-
CCCCCCCCCOc1ccc2[nH]cc(CCN)c2c1,-,-,-,7.31µM,8.2µM,-
Cc1ccc(-c2nc(CS(=O)(=O)CC(=O)N3CCCCCC3)c(C)o2)cc1,?,0,0,?,?,0
CCc1ccc(-c2nc(CN3CCCC(C(=O)NCc4ccc(C)cc4)C3)c(C)o2)cc1 (stereo not given),-,-,-,8.2µM,5.8µM,-
C=C(C=O)C[C@@H]1C[C@H](O)C2OC3C[C@]4(C)OC5/C=C\CC6OC7C(CC=CCC6OC5CCCC4OC3CC2O1)OC1CC2OC3CC(=O)OC3C[C@@H](C)C[C@@]2(C)OC1C[C@@H]7C (stereo not given in full),0,-,-102.4,0.651µM,0.581µM,8.2µM
COC(=O)C1=C(c2ccc3ccccc3c2)C[C@@H]2CC[C@H]1N2C(=O)N1CCOCC1,?,0,0,?,5.8µM,0
COc1ccc(CCC(=O)N2C[C@H]3C[C@@H](C2)c2cccc(=O)n2C3)cc1,0,0,0,0,0,0
CC12CCC(O)CC1CCC1C2CCC2(C)C(C3=CC(=O)OC3)CCC12O (stereo not given),0,1.16µM,-65.1,?,?,1.46µM
CCOc1ccc(C2CC(c3c(O)n(C)c(=O)n(C)c3=O)=NN2)cc1 (stereo not given),0,0,-,0,?,0
COc1ccccc1N1CCN(Cc2cccc(Br)c2)CC1,0,0,0,?,?,0
C1CC2NCCC3NCCC(N1)N32 (stereo not given),0,0,0,0,0,0
COc1cc(C2c3cc4c(cc3CC3COC(=O)C32)OCO4)cc(OC)c1OC (stereo not given),?,0.23µM,0,0.021µM,0.0052µM,0.37µM
CCOC(=O)C1(CCc2ccccc2)CCN(Cc2cccc3c2OCO3)CC1,0,?,-85,?,9.2µM,?
COC1/C=C/C=C(\C)Cc2cc(O)c(Cl)c(c2)N(C)C(=O)CC(OC(=O)C(C)C)C2(C)OC2C(C)C2CC1(O)NC(=O)O2 (stereo not given),0,?,0,0.016µM,0.15µM,0.0092µM
O=C(NC1C=CS(=O)(=O)C1)c1sc2ccccc2c1Cl (stereo not given),?,11.2µM,-97.1,?,23.1µM,15.8µM
CCOP(=O)(OCC)c1nc(-c2cccc3ccccc23)oc1N1CCOCC1,0,0,-73,?,10µM,0
COC(=O)CSC1=NN1c1cc(C)nc(N)n1,0,0,0,0,0,0
CNC(=O)c1cccn(Cc2cccc(C(F)(F)F)c2)c1=O,0,0,0,0,?,0
CCOc1ccc(NCc2cccn2-c2nnc(N3CCC(C(=O)NCc4ccc(C)cc4)CC3)s2)cc1,-,-,-,9.2µM,7.31µM,-
O=P(Oc1ccc(Cl)cc1)(N1CC1)N1CC1,0,0,0,6.51µM,?,0
CC(=O)O[C@@H]1C[C@H]2C(C)(C)C(=O)C=C[C@]2(C)[C@H]2CC[C@@]3(C)[C@H](c4ccoc4)OC(=O)[C@H]4O[C@]43[C@@]21C,?,?,0,?,?,?
c1ccc2c(c1)CSc1ccccc1N2,0,0,-65,0,?,0
